Data from PubChem BioAssay (Tox21).
Records with an inconclusive call do not appear. Activity calls are given as the source filed them. Unless noted, calls follow the shape of the dose curve; as a rule, active = well fitted curve in the direction sought with a large enough effect in the repeat runs; inconclusive = weak or mixed curves; inactive = no such curve, though single readings can be large; an effect the other way counts as inactive or inconclusive.

Key:
[1] = qHTS assay to identify small molecule agonists of the sonic hedgehog signaling (Shh) pathway (AID 1259368; calls by dose curve;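 also: NIH/3T3-derived 3T3Gli1-Luc cells carrying a stable Gli1-driven firefly luciferase reporter; series mostly up to about 92 µM; nearly all actives have a fitted effect of over 15% in size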)
Method in brief: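 Quantitative high-throughput format using a Gli1-driven firefly luciferase reporter line derived from NIH/3T3 cells. After a 24 hr compound treatment at 37 C and 5% CO2, luminescence reported Gli1 response element activity.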

[2] = qHTS assay to identify small molecule antagonists of the sonic hedgehog signaling (Shh) pathway (AID 1259369; calls by dose curve; also: nearly all actives have a fitted effect of over 45% in size)
Method in brief: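 Stable Gli1-Luc reporter NIH/3T3 clone; quantitative HTS in stimulated mode with conditioned medium. Luminescence measured after 24hr compound treatment at 37 C.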

[3] = target: Estrogen receptor beta (Homo sapiens) (UniProt Q92731); experiment: qHTS assay to identify small molecule agonists of the estrogen receptor beta (ER-beta) signaling pathway (AID 1259377; active = well fitted activation curve with a large enough effect in the signal ratio in the repeat runs, not every such curve was filed as active; the % refers to the signal ratio)
Chain of Estrogen receptor beta (Homo sapiens) (Q92731 whole entry, looked up): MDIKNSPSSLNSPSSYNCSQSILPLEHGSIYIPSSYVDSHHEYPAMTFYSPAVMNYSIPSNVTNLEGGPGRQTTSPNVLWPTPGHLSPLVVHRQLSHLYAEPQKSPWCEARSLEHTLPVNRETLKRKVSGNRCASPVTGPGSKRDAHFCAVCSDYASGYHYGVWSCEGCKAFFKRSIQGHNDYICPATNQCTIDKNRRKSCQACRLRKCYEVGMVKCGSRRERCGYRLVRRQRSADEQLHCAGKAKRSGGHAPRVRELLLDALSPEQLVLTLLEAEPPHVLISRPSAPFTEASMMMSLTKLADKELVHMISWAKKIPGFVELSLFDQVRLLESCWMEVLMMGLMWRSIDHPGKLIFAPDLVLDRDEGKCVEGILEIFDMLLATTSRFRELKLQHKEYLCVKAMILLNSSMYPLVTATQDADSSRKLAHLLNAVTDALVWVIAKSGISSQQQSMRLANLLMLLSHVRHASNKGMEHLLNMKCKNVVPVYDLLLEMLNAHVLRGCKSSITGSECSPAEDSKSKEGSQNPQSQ
Method in brief: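 ER-beta-UAS-bla HEK293T (GripTite) cells carrying a UAS-driven beta-lactamase reporter, in medium with 2% charcoal-stripped FBS, were exposed to compounds for 16 hr at 37C; LiveBLAzer B/G FRET substrate was then added and fluorescence read after 2 hours at room temperature.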

[4] = qHTS assay to identify small molecule agonists of the androgen receptor (AR) signaling pathway in the presence of an antagonist - cell viability counter screen (AID 1259379);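 also: MDA-kb2 human breast cancer cells carrying an MMTV luciferase reporter; series mostly up to about 92 µM; nearly all actives have a fitted effect of over 25% in size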
Method in brief: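 Nilutamide-containing (3.0uM final) MDA-kb2 cultures, 3,000 cells/well, were treated with compounds across 15 concentrations. After 16 hr at 37C with no CO2, cell viability was determined by CellTiter-Fluor fluorescence in the luciferase assay wells.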

[5] = qHTS assay to identify small molecule agonists of the estrogen receptor beta (ER-beta) signaling pathway - cell viability counter screen (AID 1259380); also: nearly all actives have a fitted effect of over 30% in size
Method in brief: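 Steps: plate ER-beta-UAS-bla HEK293T cells, rest 6 hr; add compounds in DMSO; incubate 16 hr at 37C, 5% CO2; add FRET substrate 2 hr; add CellTiter-Glo, wait 30 min at room temperature; read luminescence.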

[6] = target: Androgen receptor (Homo sapiens) (UniProt P10275); experiment: qHTS assay to identify small molecule agonists of the androgen receptor (AR) signaling pathway in the presence of an antagonist (AID 1259381; calls by dose curve; also: nearly all actives have a fitted effect of over 15% in size)
Chain of Androgen receptor (Homo sapiens) (P10275 whole entry, looked up): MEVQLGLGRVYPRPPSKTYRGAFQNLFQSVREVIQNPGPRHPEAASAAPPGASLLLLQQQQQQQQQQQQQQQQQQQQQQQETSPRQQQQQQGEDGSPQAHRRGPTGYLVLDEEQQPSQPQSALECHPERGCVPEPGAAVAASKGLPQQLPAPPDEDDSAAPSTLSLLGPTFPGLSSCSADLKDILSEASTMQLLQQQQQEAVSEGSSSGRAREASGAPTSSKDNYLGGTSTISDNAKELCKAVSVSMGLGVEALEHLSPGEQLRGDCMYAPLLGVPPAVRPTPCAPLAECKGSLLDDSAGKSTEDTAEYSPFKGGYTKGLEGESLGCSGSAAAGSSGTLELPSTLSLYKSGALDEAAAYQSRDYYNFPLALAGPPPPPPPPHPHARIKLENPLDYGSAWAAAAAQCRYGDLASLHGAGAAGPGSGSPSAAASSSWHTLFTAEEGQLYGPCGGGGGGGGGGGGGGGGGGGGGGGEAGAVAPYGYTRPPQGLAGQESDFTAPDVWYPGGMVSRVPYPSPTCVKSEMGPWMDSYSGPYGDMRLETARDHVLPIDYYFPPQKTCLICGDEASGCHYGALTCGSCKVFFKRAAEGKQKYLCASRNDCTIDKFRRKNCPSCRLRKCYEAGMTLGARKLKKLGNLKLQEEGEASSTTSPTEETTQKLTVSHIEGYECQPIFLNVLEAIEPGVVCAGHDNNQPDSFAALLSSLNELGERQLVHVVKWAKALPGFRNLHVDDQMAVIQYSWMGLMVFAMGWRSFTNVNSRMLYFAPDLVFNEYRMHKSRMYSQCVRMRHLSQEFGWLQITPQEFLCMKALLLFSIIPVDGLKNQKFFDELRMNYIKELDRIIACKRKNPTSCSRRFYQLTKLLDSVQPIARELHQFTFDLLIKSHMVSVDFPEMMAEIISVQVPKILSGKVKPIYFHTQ
Method in brief: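 Reporter-gene luminescence from MDA-kb2 cells exposed 16hr at 37C (0% CO2) to 15-point compound titrations with 3.0uM final nilutamide as AR antagonist.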

[7] = qHTS assay to identify small molecule antagonists of the estrogen receptor beta (ER-beta) signaling pathway - cell viability counter screen (AID 1259382); also: series mostly up to about 92 µM; nearly all actives have a fitted effect of over 55% in size
Method in brief: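 Viability is scored by CellTiter-Glo luminescence (30 min, room temperature) in ER-beta-UAS-bla HEK293T wells already read for reporter fluorescence. Compound exposure lasts 16 hr at 37C alongside 1nM 17-beta-estradiol in charcoal-stripped serum medium.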

[8] = target: Estrogen receptor (Homo sapiens) (UniProt P03372); experiment: qHTS assay to identify small molecule agonists of the estrogen receptor alpha (ER-alpha) signaling pathway in the presence of an antagonist (AID 1259383; calls by dose curve; also: top concentration of the series differs between compounds; nearly all actives have a fitted effect of over 15% in size)
Chain of Estrogen receptor (Homo sapiens) (P03372 whole entry, looked up): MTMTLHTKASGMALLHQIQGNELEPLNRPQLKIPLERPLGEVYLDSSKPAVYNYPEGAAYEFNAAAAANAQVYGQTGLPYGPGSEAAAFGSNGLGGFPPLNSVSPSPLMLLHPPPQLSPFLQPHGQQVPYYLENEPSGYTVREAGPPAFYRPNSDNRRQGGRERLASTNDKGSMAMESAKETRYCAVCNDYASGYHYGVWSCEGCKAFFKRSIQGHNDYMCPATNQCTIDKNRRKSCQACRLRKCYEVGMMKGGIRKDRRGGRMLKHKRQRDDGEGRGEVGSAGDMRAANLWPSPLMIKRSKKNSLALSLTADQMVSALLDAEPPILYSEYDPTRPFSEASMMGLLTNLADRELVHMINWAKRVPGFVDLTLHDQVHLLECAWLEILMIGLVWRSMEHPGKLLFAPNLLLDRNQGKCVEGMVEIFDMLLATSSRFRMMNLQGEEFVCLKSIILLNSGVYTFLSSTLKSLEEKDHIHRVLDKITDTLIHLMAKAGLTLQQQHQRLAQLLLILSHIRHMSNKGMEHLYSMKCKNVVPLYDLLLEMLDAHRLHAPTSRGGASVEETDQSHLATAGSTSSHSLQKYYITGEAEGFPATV
Method in brief: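 Readout was ERE-driven luciferase luminescence in VM7Luc4E2 cells, which express full-length ER-alpha endogenously. Compounds were tested at 15 concentrations for 22hr alongside 10.0nM ICI-182,780 (final concentration).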

[9] = qHTS assay to identify small molecule agonists or antagonists of the thyroid stimulating hormone receptor (TSHR) signaling pathway - wild type cell line counter screen (AID 1259384; calls by dose curve)
Method in brief: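 Wild-type Hek293 cells, 800/well, 18 h at 37C, then compound with Ro20-1724 for 30 min RT. cAMP by HTRF (cAMP-d2/anti-cAMP cryptate), 1 h RT, fluorescence read. 15 concentrations, triplicates.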

[10] = target: Thyrotropin receptor (Homo sapiens) (UniProt P16473); experiment: qHTS assay to identify small molecule antagonists of the thyroid stimulating hormone receptor (TSHR) signaling pathway (AID 1259385; calls by dose curve; also: nearly all actives have a fitted effect of over 20% in size)
Chain of Thyrotropin receptor (Homo sapiens) (P16473 whole entry, looked up): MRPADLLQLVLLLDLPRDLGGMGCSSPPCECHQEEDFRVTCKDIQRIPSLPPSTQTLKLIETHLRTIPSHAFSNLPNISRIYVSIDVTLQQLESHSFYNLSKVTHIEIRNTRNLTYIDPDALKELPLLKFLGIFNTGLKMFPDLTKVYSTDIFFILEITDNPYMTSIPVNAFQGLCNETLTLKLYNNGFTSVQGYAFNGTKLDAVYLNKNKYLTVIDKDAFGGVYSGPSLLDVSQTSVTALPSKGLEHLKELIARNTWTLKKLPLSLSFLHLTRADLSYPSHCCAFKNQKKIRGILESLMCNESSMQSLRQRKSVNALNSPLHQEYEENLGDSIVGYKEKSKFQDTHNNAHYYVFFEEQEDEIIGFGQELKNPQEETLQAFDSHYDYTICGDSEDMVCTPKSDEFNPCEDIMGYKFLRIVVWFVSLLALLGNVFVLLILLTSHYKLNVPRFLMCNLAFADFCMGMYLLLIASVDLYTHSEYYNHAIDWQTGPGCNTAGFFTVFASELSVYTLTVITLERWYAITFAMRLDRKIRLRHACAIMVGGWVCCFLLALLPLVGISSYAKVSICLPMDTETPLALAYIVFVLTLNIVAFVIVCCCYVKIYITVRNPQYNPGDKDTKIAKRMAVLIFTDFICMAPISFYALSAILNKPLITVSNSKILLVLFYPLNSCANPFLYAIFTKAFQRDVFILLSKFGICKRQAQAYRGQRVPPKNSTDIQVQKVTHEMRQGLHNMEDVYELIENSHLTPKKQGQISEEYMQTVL
Method in brief: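 TSHR-HEK293 cells (800/well) plated 18 h, then compounds with Ro20-1724 and TSH at 1.5 ng/mL final, 30 min at room temperature. cAMP quantified by HTRF (cAMP-d2/anti-cAMP-cryptate, 1 h); 15 concentrations in triplicate.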

[11] = qHTS assay to identify small molecule agonists of the estrogen receptor alpha (ER-alpha) signaling pathway in the presence of an antagonist - cell viability counter screen (AID 1259386);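 also: series mostly up to about 92 µM; cells exposed to compounds for 22 h at 37 °C before the viability read; nearly all actives have a fitted effect of over 30% in size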
Method in brief: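 In this counter screen, compound effects on VM7Luc4E2 viability were tested in the presence of the antagonist ICI-182,780 at 10.0nM final. Compounds were dosed at 15 concentrations, exposure lasted 22hr, and the CellTiter-Fluor signal was read.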

[12] = target: Progesterone receptor (Homo sapiens) (UniProt P06401); experiment: qHTS assay to identify small molecule agonists of the progesterone receptor (PR) signaling pathway (AID 1346784; calls by dose curve; also: nearly all actives have a fitted effect of over 30% in size)
Chain of Progesterone receptor (Homo sapiens) (P06401 whole entry, looked up): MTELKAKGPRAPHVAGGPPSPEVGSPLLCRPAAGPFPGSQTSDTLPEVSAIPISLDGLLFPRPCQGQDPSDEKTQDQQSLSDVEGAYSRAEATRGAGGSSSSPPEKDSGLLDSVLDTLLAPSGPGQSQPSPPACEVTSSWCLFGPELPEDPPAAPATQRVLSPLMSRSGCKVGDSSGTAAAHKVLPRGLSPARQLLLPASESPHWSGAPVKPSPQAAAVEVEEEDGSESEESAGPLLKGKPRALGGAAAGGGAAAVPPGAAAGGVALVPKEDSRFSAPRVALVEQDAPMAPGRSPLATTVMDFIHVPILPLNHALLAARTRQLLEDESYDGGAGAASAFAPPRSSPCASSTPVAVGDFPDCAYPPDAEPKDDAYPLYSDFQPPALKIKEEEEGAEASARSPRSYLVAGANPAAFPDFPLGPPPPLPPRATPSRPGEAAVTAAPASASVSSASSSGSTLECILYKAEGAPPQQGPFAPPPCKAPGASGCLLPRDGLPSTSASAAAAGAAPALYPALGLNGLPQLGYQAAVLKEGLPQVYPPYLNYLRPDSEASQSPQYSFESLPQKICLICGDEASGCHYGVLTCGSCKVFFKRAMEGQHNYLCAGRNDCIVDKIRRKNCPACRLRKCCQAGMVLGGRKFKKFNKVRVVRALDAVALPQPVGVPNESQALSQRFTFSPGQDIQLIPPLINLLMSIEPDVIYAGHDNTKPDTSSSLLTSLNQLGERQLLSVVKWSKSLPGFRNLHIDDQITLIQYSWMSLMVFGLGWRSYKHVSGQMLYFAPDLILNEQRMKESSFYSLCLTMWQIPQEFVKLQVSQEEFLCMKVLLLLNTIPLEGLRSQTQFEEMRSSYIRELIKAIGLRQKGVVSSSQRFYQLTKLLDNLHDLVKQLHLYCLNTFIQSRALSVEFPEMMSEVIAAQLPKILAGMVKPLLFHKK
Method in brief: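 PR-UAS-bla HEK 293T cells carrying a UAS-driven beta-lactamase reporter were seeded in medium with 2% charcoal-stripped FBS, preincubated 6 hr at 37C, then exposed to compounds in DMSO for 16 hr; agonism was read by LiveBLAzer B/G FRET fluorescence.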

[13] = target: Progesterone receptor (Homo sapiens) (UniProt P06401); experiment: qHTS assay to identify small molecule antagonists of the progesterone receptor (PR) signaling pathway (AID 1346795; active = well fitted inhibition curve with a large enough effect in the signal ratio in the repeat runs, not every such curve was filed as active; the % refers to the signal ratio)
Method in brief: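 PR-UAS-bla HEK293T cells carrying a UAS-driven beta-lactamase reporter were plated in medium with 2% charcoal-stripped FBS and rested 6 hr at 37C. Compounds were added with 1 nM R5020 (final) for 16 hr, then FRET substrate loaded 2 hr at room temperature.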

[14] = qHTS assay to identify small molecule antagonists of the progesterone receptor (PR) signaling pathway - cell viability counter screen (AID 1346798); also: series mostly up to about 92 µM; nearly all actives have a fitted effect of over 50% in size
Method in brief: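 PR-UAS-bla HEK293T cells in medium with 2% charcoal-stripped FBS were treated with compounds plus R5020 for 16 hr at 37C. Cell viability was then read by CellTiter-Glo luminescence after 30 min at room temperature in the same wells.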

[15] = qHTS assay to identify small molecule antagonists of the TGF-beta/Smad signaling pathway - cell viability counter screen (AID 1346824); also: nearly all actives have a fitted effect of over 50% in size
Method in brief: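 SBE-bla HEK 293T cells, incubated overnight, then compound plus 0.25 ng/mL TGF-beta1 (stock added) for 5 hr at 37 C. Viability was read in the same wells by CellTiter-Glo luminescence after 30 min at room temperature.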

[16] = qHTS assay to identify small molecule agonists of the TGF-beta/Smad signaling pathway - cell viability counter screen (AID 1346829); also: top concentration of the series differs between compounds; nearly all actives have a fitted effect of over 45% in size
Method in brief: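 HEK 293T SBE-bla line, 5 hr compound exposure at 37 C, multiplexed CellTiter-Glo viability read by luminescence.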

[17] = qHTS assay to identify small molecule agonists of the progesterone receptor (PR) signaling pathway - cell viability counter screen (AID 1346799; calls by dose curve; also: nearly all actives have a fitted effect of over 45% in size)
Method in brief: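 PR-UAS-bla HEK293T cells, 3,000 per well in medium with 2% charcoal-stripped FBS, were preincubated 6 hr at 37C, then exposed to compounds for 16 hr; viability was read as CellTiter-Glo luminescence after 30 min at room temperature.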

[18] = qHTS assay to identify small molecule agonists of the TGF-beta/Smad signaling pathway (AID 1346859; active = well fitted activation curve with a large enough effect in the signal ratio in the repeat runs, not every such curve was filed as active; the % refers to the signal ratio; also: series mostly up to about 77 µM)
Method in brief: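 HEK 293T cells stably carrying a beta-lactamase reporter driven by the Smad binding element were seeded overnight, exposed to DMSO-dissolved compounds for 5 hr at 37 C, 5% CO2, then loaded with FRET substrate for 2 hr at room temperature.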

[19] = target: Thyrotropin-releasing hormone receptor (Homo sapiens) (UniProt P34981); experiment: qHTS assay to identify small molecule antagonists of the thyrotropin-releasing hormone receptor (TRHR) signaling pathway (AID 1346877; active = well fitted inhibition curve with a large enough effect in the repeat runs, not every such curve was filed as active; also: series mostly up to about 51 µM)
Chain of Thyrotropin-releasing hormone receptor (Homo sapiens) (P34981 whole entry, looked up): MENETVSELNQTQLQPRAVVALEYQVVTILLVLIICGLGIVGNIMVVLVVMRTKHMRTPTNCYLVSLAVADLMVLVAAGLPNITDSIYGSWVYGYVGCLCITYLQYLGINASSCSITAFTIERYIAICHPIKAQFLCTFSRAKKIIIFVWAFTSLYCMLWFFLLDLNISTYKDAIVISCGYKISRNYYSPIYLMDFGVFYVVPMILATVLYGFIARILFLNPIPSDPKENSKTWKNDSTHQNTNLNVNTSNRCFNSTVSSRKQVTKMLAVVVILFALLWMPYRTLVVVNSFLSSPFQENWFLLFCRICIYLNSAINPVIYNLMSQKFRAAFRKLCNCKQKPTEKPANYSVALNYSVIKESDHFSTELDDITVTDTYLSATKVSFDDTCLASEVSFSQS
Method in brief: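 Kinetic fluorescence (3 min, 1 s resolution) following stimulation with TRH at 1 nM final; HEK293 cells bearing human TRHR; 5 min compound preincubation at RT; concentration-response over 15 points, triplicates.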

Measured: Potency

CC(C)(C)c1nnc(NS(=O)(=O)c2ccc(N)cc2)s1
not listed: [17] | [18] | [19]
inactive: all other assays above

CCN1CCc2nc(N)oc2CC1
not listed: [6] | [9]
inactive: all other assays above

NS(=O)(=O)c1cc2c(cc1Cl)CN(C1CCCCC1)C2=O
not listed: [8] | [9] | [17]
inactive: all other assays above

Cc1cc(Cl)c(C)cc1Cl
not listed: [7] | [8] | [9] | [10]
inactive: all other assays above

CCCCCCOC(=O)CC
not listed: [6] | [9] | [10]
inactive: all other assays above

O=C(NCCc1c[nH]c2ccccc12)c1cccnc1
not listed: [17]
inactive: all other assays above

Oc1ccccc1-c1nnco1
inactive: all assays above
